From the supplement of paper PMC7556523 come the findings set out here.

Values without a mark were called inactive.

The test system of assay [1] is Sporothrix brasiliensis CBS 133006. Put plainly: growth inhibition relative to untreated control; higher = more growth inhibition (more antifungal activity), active = 80 or more; extreme values may be limits of the assay. Conditions: 1 µM; 48 h. The method in brief: (§1)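 Each value is the percent growth inhibition compared with cells left untreated. Reference isolates were grown as yeast-form cells in brain heart infusion broth with 2% glucose for 7 days at 36°C, then exposed at 1 x 10^5 CFU/ml to library compounds at a final 1 μM for 48 h at 35°C in 5% CO2. Growth was inspected visually under an inverted light microscope and quantified by spectrophotometric readings, with runs in quadruplicate.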

The test system of assay [2] is Sporothrix schenckii ATCC 32286. Described as above. To be noted: 1 µM; 48 h. In a few lines: as §1

Regarding `CCCNC(=O)N1CCC2(CC1)CC(=O)c1cc(C)ccc1O2`, the growth inhibition in assay [1] and in assay [2] was 2.25% in each case.

Regarding `CCN(CC)S(=O)(=O)c1ccc(Cl)c(C(=O)Nc2ccc3nc(C)sc3c2)c1`, the values for the growth inhibition in assay [1] and in assay [2] were 0.5% and 9.75%, respectively.

On to `COc1cccn2c(C(=O)N3CCCCC3)c(C(F)(F)F)nc12`, for which the results for the growth inhibition in assay [1] and in assay [2] were 8.75% and 5%, respectively.

As for `CC(C(=O)Nc1ccc2oc(-c3ccncc3)nc2c1)c1ccccc1` (stereo not given), the growth inhibition was 15.2% in assay [1] and 0.5% in assay [2].

Consider `Cc1cc(C(=O)Nc2cnn(Cc3ccc(Cl)cc3Cl)c2)no1`, for which the results for the growth inhibition in assay [1] and in assay [2] were 5.75% and 12%, respectively.

For the compound `CC(=O)NC[C@@H]1CN(c2ccc(N3CCOCC3)c(F)c2)C(=O)O1`, the results for the growth inhibition in assay [1] and in assay [2] were 1.75% and 12.5%, respectively.

With `COc1cc(OC)cc(C(=O)NCC2Cc3cc(Cl)cc(-c4ccncc4)c3O2)c1` (stereo not given), the values for the growth inhibition in assay [1] and in assay [2] were 17.5% and 2%, respectively.

On to `Cc1cccc(-c2nc(Nc3ccncn3)c3sccc3n2)n1`, for which the growth inhibition in assay [1] is 1%; in assay [2], 9.75%.

Consider `O=C(c1ccc(NCCO)cc1)C1C[C@H]1c1ccc(Cl)cc1` (stereo not given in full), for which the growth inhibition was 2% in assay [1] and 8.5% in assay [2].

On to `Nc1ncnc2[nH]nc(Cc3cccc4ccccc34)c12`, for which the figures for the growth inhibition in assay [1] and in assay [2] were 6.25% and 0%, respectively.

For `CC(C)n1nc(-c2cc3c(Cl)cccc3[nH]2)c2c(N)ncnc21`, the growth inhibition in assay [1] was 15%; in assay [2] it was 16.8%.

Take `CC(=O)Oc1ccccc1C(=O)Nc1ncc([N+](=O)[O-])s1`: the growth inhibition is 3.5% in assay [1] and 14% in assay [2].

Regarding `CC[C@@H]([C@H](C)O)n1ncn(-c2ccc(N3CCN(c4ccc(OC[C@@H]5CO[C@@](Cn6cncn6)(c6ccc(F)cc6F)C5)cc4)CC3)cc2)c1=O`, the growth inhibition was 73% in assay [1] and 88.5% (active) in assay [2].

Consider `CCOc1ccc(OCC(=O)Nc2cc(C)cc(C)c2)cc1`, for which the growth inhibition in assay [1] is 12.2%; in assay [2], 18%.

For the compound `CC(C)(C)c1cnc(NC(=O)c2ccccc2O)s1`, the growth inhibition in assay [1] is 8%; in assay [2], 0%.

Take `Cc1ccc2nc(C)c(-c3ccn(Cc4ccccc4)n3)n2c1`: the growth inhibition in assay [1] is 44.8%; in assay [2], 36.5%.

In the case of `Cc1cc2ccccc2n1CC(=O)N1CC(C(=O)N2CCCCC2)Oc2ccccc21` (stereo not given), the growth inhibition is 14.8% in assay [1] and 10.8% in assay [2].

As for `N=C(N)c1ccc(-c2cc(-c3ccccc3)on2)cc1`, the growth inhibition in assay [1] was 7%; in assay [2], 10.5%.

For `NS(=O)(=O)c1cncc(-c2ccc3nccc(-c4cn[nH]c4)c3n2)c1`, the growth inhibition in assay [1] was 5.5%; in assay [2] it was 2%.

Consider `CN(C(=O)c1cc2c(-c3cncnc3)cccc2[nH]1)c1ccccc1`, for which the growth inhibition in assay [1] is 8.25%; in assay [2] it was 3.25%.

On to `Cc1cc(C)nc(-n2nc(C)cc2Nc2ccccc2)n1`, for which the growth inhibition in assay [1] is 17.2%; in assay [2], 1%.

`Cc1cc(OCC(=O)NCc2ccccc2)c2cc(Br)ccc2n1`: the results for the growth inhibition in assay [1] and in assay [2] were 10% and 4%, respectively.

For `COc1ccccc1OCCCCn1c(C2CC2)nc2ccccc21`, the growth inhibition in assay [1] is 7.75%; in assay [2], 9.25%.

Consider `N=C(N)c1ccc(OCCCCCOc2ccc(C(=N)N)cc2)cc1`, for which the growth inhibition in assay [1] was 93.5% (active); in assay [2] it was 72%.

Consider `COc1cc(NC(C)CCCN)c2ncccc2c1` (stereo not given), for which the results for the growth inhibition in assay [1] and in assay [2] were 1% and 4.25%, respectively.

Turning to `Nc1cccnc1Nc1ccc(Cl)cc1`, the growth inhibition in assay [1] is 13.8%; in assay [2], 0%.

As for `CC(C)(C)CN1C(=O)C(c2ccccc2)(c2ccccc2)N=C1N`, the values for the growth inhibition in assay [1] and in assay [2] were 17.8% and 4.25%, respectively.

Regarding `COc1cc(-c2cc(-c3ccc(S(C)(=O)=O)cc3)cnc2N)ccc1O`, the growth inhibition in assay [1] is 17.8%; in assay [2], 19.8%.

For the compound `Nc1ncc(-c2cn[nH]c2)cc1-c1nc2cc(Cl)cnc2[nH]1`, the growth inhibition was 12% in assay [1] and 11% in assay [2].

Take `N#Cc1ccc(-c2ccc(OCC(N)=O)cc2)cc1`: the values for the growth inhibition in assay [1] and in assay [2] were 19.2% and 0%, respectively.

With `CC(C)(C)n1nc(Cc2ccc(F)c(Cl)c2)c2c(N)ncnc21`, the growth inhibition is 14.2% in assay [1] and 0% in assay [2].

Regarding `C[C@H]1c2cccc(O)c2C(=O)C2=C(O)[C@]3(O)C(=O)C(C(N)=O)=C(O)[C@@H](N(C)C)[C@@H]3[C@@H](O)[C@@H]21`, the growth inhibition in assay [1] was 9.12%; in assay [2], 10.5%.

As to `CCc1cc(=O)n(C)c(SC(C)C(=O)Nc2ccc(F)cc2)n1` (stereo not given), the growth inhibition is 9.25% in assay [1] and 13.5% in assay [2].

As for `CCCCc1ccc(C(=O)Nc2nccc3ccccc23)nc1`, the growth inhibition in assay [1] was 23.5%; in assay [2] it was 1%.

For the compound `CC(C)n1ncc2c(C(=O)NCC(c3cccs3)N3CCOCC3)cc(-c3ccccc3)nc21` (stereo not given), the growth inhibition in assay [1] is 2%; in assay [2], 12.8%.
